Our source for the Percent Effect values is ChEMBL document CHEMBL3988442, “University of Dundee, Small-Polar-MMV Screening Library” (2021).

For some of these results: Potency and affinity values are given separately.

Holding throughout (design): scale not given: direction of the effect not stated beside the values
The target in experiment [1] is Protein translocase subunit SecA (Escherichia coli (strain K12)) (UniProt P10408). The experiment in a line: Assay to Identify E. coli SecA ATPase Inhibitors. In kind it is functional. The note with it: 30 µM.
The target of experiment [2] is T1, Ubiquitin-activating enzyme e1, putative (Leishmania donovani (strain BPK282A1)) (UniProt E9BSI1).
T1 sequence (whole entry): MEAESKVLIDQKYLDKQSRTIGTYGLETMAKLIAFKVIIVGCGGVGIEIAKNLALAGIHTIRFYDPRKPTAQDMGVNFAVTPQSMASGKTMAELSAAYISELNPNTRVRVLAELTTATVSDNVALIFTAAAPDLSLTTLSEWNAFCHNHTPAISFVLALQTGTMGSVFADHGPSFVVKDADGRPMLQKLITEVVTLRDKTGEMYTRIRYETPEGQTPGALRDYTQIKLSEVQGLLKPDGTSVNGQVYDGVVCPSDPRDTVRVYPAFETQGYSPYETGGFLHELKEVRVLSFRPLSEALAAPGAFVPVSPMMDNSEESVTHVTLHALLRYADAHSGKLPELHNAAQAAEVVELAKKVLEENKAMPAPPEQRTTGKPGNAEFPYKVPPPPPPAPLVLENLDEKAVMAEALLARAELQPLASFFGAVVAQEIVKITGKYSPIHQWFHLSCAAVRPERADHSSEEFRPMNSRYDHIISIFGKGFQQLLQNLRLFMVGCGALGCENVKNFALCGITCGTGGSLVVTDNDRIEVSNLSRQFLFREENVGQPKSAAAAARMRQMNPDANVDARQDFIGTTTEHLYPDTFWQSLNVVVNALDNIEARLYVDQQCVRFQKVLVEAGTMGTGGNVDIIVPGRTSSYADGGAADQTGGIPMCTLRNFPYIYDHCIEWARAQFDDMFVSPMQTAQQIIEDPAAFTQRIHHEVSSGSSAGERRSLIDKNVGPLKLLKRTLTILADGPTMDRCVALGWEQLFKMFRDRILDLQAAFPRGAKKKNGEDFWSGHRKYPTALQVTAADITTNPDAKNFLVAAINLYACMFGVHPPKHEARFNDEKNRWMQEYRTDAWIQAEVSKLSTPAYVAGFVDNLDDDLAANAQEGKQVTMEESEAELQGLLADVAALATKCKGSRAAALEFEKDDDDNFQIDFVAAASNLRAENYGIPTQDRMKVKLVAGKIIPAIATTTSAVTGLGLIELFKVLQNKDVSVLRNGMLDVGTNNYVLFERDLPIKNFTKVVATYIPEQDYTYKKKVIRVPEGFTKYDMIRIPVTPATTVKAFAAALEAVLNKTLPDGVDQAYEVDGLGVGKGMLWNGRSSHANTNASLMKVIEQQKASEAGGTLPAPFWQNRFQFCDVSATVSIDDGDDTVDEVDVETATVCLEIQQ
Briefly: Leishmania donovani Ubiquitin Activating Enzyme (LdE1). In kind it is functional. The note with it: 30 µM.

In experiment [3] the target is AMP-activated protein kinase, AMPK (Homo sapiens) (UniProt P54646+O43741+P54619+Q9UGJ0+Q9Y478+Q13131+Q9UGI9). Briefly: AMP-dependent Kinase enzyme assay. An in vitro enzyme assay that detects ADP turnover that is directly proportional to AMPK activity. This uses naive AMPK that is activated during the assay with MK-8722. In kind it is functional. The note with it: 30 µM.

For experiment [4], the target named is Sialic acid-binding Ig-like lectin 9 (Homo sapiens) (UniProt Q9Y336). Briefly: Hs-Siglec9 ALPHAscreen SOP 20170721. The note with it: 10 µM. Background: Alpha assays give light when donor and acceptor beads are brought close together.
In experiment [5] the test system is Trypanosoma cruzi. The experiment in a line: Trypanosoma cruzi phosphomannomutase and mannose-1-phosphate guanylyltransferase assay. The settings on record: 10 µM. In kind it is functional.
Experiment [6] has as its target T2, Arginase-2, mitochondrial (Homo sapiens) (UniProt P78540).
T2 sequence (whole entry): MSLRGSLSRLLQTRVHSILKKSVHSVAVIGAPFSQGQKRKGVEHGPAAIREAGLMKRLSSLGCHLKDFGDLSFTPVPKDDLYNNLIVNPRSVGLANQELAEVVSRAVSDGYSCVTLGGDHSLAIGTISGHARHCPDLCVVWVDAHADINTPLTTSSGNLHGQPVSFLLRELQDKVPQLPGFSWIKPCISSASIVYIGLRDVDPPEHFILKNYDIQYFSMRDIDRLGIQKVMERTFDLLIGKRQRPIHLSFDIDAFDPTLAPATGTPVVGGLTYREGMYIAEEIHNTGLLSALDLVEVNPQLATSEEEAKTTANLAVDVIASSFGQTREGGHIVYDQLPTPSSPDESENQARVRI
The experiment in a line: in vitro enzyme assay to detect the production of urea directly proportional to the activity of Arginase II. Further: in the data most compounds retested in dose-response had high values. In kind it is functional. The note with it: 33.3 µM.

Experiment [7] deals with T3, Proteasome subunit beta (Trypanosoma cruzi) (UniProt O96673).
T3 sequence (whole entry): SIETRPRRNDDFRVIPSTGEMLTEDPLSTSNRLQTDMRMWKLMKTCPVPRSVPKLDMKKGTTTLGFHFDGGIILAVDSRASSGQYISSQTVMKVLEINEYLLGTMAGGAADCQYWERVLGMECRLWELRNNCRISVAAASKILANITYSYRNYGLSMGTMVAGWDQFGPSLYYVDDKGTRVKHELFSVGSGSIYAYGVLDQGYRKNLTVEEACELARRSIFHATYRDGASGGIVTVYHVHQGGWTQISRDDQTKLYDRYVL
The experiment in a line: Trypanosoma cruzi proteasome chymotrypsin-like activity (TcProtChymo) assay. Further: in the data most compounds retested in dose-response had high values. In kind it is functional. The note with it: 9.37 µM.

The species entered for experiment [8] is Homo sapiens. The experiment in a line: To identify inhibition of the IFN signalling (Jak-Stat) pathway via expression of an eGFP reporter gene under the control of an IFN-stimulated response element (ISRE) containing MxA promoter. In kind it is functional. The settings on record: 30 µM.
The target in experiment [9] is T4, Tyrosyl-tRNA synthetase, putative (Trypanosoma cruzi (strain CL Brener)) (UniProt Q4DSP6).
T4 sequence (whole entry): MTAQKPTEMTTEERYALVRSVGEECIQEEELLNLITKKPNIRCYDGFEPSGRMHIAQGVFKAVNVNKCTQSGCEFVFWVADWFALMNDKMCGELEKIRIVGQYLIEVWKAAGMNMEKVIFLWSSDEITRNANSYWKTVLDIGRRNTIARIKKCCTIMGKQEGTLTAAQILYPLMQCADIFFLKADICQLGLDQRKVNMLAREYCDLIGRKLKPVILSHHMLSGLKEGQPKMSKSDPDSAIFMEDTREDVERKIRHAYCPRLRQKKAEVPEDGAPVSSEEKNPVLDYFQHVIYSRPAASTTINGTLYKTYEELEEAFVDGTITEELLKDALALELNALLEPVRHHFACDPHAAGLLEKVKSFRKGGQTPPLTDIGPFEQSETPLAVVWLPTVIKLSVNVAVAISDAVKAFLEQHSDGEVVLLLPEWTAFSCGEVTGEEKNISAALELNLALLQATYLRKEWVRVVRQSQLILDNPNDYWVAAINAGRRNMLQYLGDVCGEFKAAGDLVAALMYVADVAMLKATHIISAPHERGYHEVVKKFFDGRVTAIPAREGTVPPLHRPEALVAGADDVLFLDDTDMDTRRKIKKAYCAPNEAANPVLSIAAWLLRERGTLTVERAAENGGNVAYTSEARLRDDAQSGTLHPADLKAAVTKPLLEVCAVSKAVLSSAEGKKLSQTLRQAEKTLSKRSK
Briefly: Trypanosoma cruzi tyrosyl tRNA synthetase (TcYRS) _High Tyrosine SOP. Further: in the data most compounds retested in dose-response had high values. In kind it is functional. The note with it: 30 µM.

The target of experiment [10] is T4, Tyrosyl-tRNA synthetase, putative (Trypanosoma cruzi (strain CL Brener)). The experiment in a line: Trypanosoma cruzi tyrosyl tRNA synthetase (TcYRS) SOP. In kind it is functional. The settings on record: 30 µM.
The target in experiment [11] is Chromo domain-containing protein 1 (Saccharomyces cerevisiae (strain ATCC 204508 / S288c) (Baker's yeast)) (UniProt P32657). The experiment in a line: ScCHD-1 Enzyme Inhibition Assay. Further: in the data most compounds retested in dose-response had high values. The settings on record: 30 µM. In kind it is functional.
Chain of Chromo domain-containing protein 1 (Saccharomyces cerevisiae (strain ATCC 204508 / S288c) (Baker's yeast)) (P32657 whole entry, the tested form may be a part): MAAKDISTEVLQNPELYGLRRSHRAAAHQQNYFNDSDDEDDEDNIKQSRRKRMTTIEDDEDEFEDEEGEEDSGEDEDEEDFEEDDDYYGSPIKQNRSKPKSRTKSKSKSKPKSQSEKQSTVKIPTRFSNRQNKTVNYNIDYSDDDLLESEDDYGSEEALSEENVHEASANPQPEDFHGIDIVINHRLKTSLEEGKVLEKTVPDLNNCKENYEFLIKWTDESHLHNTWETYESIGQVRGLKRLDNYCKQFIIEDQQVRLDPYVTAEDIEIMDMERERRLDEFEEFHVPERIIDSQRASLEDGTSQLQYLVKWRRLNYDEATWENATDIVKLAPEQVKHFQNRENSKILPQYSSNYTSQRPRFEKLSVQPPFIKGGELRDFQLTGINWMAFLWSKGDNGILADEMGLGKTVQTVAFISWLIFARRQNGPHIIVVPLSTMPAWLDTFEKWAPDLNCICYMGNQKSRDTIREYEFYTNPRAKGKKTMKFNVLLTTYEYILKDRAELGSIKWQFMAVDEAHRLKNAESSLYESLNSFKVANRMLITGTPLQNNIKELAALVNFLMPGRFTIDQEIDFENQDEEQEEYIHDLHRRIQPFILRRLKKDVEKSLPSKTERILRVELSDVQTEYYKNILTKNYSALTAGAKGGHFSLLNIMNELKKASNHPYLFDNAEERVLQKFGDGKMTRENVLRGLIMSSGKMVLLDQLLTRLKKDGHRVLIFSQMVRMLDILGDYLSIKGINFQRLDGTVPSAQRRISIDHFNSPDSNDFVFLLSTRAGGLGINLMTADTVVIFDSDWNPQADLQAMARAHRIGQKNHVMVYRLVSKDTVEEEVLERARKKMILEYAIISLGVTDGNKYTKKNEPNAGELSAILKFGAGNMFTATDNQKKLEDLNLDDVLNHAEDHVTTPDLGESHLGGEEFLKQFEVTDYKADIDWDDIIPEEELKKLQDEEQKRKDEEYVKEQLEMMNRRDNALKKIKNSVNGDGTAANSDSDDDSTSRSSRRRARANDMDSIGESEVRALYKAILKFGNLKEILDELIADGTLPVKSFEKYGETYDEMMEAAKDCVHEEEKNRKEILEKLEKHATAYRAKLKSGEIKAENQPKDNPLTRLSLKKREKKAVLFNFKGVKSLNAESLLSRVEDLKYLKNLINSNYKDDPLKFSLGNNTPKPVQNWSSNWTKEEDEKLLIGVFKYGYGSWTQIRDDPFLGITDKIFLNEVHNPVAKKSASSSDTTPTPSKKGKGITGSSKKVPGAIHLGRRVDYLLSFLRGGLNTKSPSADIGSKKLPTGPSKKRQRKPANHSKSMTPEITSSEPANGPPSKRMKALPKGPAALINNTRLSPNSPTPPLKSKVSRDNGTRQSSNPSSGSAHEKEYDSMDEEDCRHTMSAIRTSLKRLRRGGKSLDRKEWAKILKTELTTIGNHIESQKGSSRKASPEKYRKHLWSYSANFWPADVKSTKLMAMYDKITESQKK

Chain of Protein translocase subunit SecA (Escherichia coli (strain K12)) (P10408 whole entry): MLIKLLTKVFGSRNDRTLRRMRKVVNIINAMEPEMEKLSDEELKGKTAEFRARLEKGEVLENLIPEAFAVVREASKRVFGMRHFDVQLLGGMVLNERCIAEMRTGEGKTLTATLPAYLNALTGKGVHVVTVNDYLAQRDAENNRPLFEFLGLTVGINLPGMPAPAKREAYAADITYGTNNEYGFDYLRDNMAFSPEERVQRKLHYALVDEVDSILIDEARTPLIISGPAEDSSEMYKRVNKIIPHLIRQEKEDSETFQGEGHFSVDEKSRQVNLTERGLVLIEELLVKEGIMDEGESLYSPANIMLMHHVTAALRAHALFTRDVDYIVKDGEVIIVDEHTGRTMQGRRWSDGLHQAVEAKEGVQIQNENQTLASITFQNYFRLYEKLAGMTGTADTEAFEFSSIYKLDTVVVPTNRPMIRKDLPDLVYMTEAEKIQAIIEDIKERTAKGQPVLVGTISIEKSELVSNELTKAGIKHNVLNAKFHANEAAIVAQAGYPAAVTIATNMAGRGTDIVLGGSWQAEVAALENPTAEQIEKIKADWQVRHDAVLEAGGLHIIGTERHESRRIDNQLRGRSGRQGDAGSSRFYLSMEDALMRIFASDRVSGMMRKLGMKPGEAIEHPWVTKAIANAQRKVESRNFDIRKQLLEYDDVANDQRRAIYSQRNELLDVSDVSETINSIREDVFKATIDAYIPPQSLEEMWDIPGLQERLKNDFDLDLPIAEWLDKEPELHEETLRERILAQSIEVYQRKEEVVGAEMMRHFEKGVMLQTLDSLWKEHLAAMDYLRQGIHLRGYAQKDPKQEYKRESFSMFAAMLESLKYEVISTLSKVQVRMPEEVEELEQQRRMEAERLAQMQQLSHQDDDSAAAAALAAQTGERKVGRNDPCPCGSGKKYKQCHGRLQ
Chain of Sialic acid-binding Ig-like lectin 9 (Homo sapiens) (Q9Y336 whole entry): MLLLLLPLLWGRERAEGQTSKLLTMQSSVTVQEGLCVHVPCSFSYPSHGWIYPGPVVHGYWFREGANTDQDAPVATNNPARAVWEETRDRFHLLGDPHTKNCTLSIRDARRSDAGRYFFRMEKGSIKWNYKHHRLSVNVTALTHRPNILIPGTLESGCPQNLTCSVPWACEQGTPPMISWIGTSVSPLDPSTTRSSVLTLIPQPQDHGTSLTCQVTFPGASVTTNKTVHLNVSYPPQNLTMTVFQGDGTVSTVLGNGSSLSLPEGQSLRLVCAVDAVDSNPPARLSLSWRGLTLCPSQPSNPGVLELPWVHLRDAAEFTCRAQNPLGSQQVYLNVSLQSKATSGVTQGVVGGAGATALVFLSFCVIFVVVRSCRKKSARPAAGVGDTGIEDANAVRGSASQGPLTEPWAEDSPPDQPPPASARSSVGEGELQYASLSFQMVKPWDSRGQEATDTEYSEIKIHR

For `O=C(COc1coc(CN2CCCCC2)cc1=O)NCc1ccccc1`, the Percent Effect is -1.81% in experiment [1]; 7.89% in [2]; 6.63% in experiment [3]; 2.03% in [4]; -4.38% in experiment [5]; -4.73% in [6]. Further, the Percent Effect in experiment [7] was 18.5%; in [8], -0.295%; in experiment [9], 4.25%; in [10] it was 10.4%; in experiment [11], -5.41%.
As to `CC(C)c1noc(CN2CCN(C(=O)c3ccccc3F)CC2)n1`, the Percent Effect in experiment [1] is -4.33%; in [2] it was 13.5%; in experiment [3], -4.45%; in experiment [4], 3.5%; in [5], -2.32%; in experiment [6], -3.88%. The Percent Effect in experiment [7] is 6.82%; in experiment [8], 23.6%; in experiment [9], 7.92%; in experiment [10] it was 18.3%; in experiment [11] it was 0.419%.
As for `O=C(c1cccc(N2CCCC2=O)c1)N1CCCC(n2cncn2)C1` (stereo not drawn), the Percent Effect in experiment [1] is -5.98%; in experiment [2], 13.5%; in experiment [3], -31.2%; in [4] it was 2.17%; in [5] it was -1.6%; in [6] it was -1.6%. In addition, the Percent Effect was -0.18% in [7]; 7.08% in [8]; 8.37% in experiment [9]; 13.6% in experiment [10]; -5.4% in experiment [11].
In the case of `Cc1sc(NC(=O)CN(C)S(C)(=O)=O)c(C#N)c1C`, the Percent Effect in [1] was -2.06%; in [2], 7.79%; in experiment [3], 7.85%; in experiment [4], -2.17%; in experiment [5], -6.8%; in experiment [6], -29%. Moreover, the Percent Effect in [7] is 13.4%; in experiment [8], 2.12%; in experiment [9], 5.29%; in experiment [10], 8.97%; in experiment [11], -6.9%.
Consider `CCc1nc2n(n1)CC(NCC(=O)Nc1ccc(Cl)cn1)CC2` (stereo not drawn), for which the Percent Effect in experiment [1] was -0.524%; in experiment [2], 10.1%; in [3] it was -6.65%; in [4], -1.69%; in [5], -7.65%; in [6] it was 3.04%. Moreover, the Percent Effect in [7] is 5.82%; in [8], 12.9%; in experiment [9], 0.493%; in experiment [10] it was 3.8%; in experiment [11], -7.63%.
For the compound `CC(C)CN1CCC(NC(=O)c2ccc(F)cc2I)CC1`, the Percent Effect is -4.38% in [1]; 23.6% in experiment [2]; -16% in experiment [3]; 29.2% in [4]; 7.48% in experiment [5]; 39.7% in experiment [6]. For the same compound, the Percent Effect in experiment [7] is 8.6%; in experiment [8], -5.59%; in experiment [9], 4.21%; in experiment [10], 17.9%; in experiment [11], -10.3%.
`CN(C)Cc1cc(=O)n2c(n1)CN(C(=O)Cc1ccsc1)CCC2`: the Percent Effect in [1] is 0.204%; in experiment [2], 2.6%; in [3] it was 0.0483%; in [4], -0.795%; in [5], 0.492%; in experiment [6], 1.38%. In addition, the Percent Effect in experiment [7] was 6.49%; in [8], -22.4%; in experiment [9], 1.07%; in experiment [10] it was 1.24%; in [11] it was -2.76%.
As to `CN(Cc1cnn(-c2ccccc2)n1)CC1CCCN1c1cccnn1` (stereo not drawn), the Percent Effect in experiment [1] is -3.33%; in experiment [2] it was -36.8%; in experiment [3] it was 3.24%; in [4], 7.96%; in experiment [5], 5.7%; in experiment [6], 0.36%. The Percent Effect in [7] was -3.98%; in experiment [8] it was 8.95%; in experiment [9], 8.37%; in experiment [10] it was 13.6%; in experiment [11], 1.47%.
